The results in this text go back to PubChem BioAssay.

Calls of active or inactive are those of the source. The rule behind the calls is not given here.

The test is described as follows: P. aeruginosa biofilm formation inhibitors, primary screen, PAO1 strain, BacTiter-Glo luminescence, LB-PBS (AID 1144). To be noted: 12 h, higher = more signal.
`CC(C)Cc1ccc(CN2CC[C@@H](NC(=O)Nc3ccccc3)C2)cc1`: the z-score was -0.00187 (inactive).

On to `CC(C)C[C@@H]1NC(=O)[C@@H]2C[C@H](C(=O)NCCCCN(C)C)[C@H](c3cccc(OCCO)c3)N2C1=O`, for which the z-score is -1.25 (inactive).

`CC1CC/C=C\[C@H]2OC34C=CCN(C(C)C)C(=O)[C@H]3N(CCCCCCO)C(=O)[C@@H]4C2C(=O)O1` (some centres not stated): the z-score is -1.31 (inactive).

Regarding `COc1ccc(CCNC(=O)[C@@]2(Sc3ccc(C)cc3)CC(=O)N(C3Cc4ccccc4C3)[C@@H]2c2ccc(CO)cc2)cc1`, the z-score is -0.926 (inactive).

For `COc1ccc(-c2nc(-c3ccccc3)c3c(c2C)CO[Si]3(C(C)C)C(C)C)cn1`, the z-score was 0.338 (inactive).

In the case of `CCCC[C@@H]1C[C@H]1[C@@H](NC(=O)c1cccs1)c1ccc(C(F)(F)F)cc1`, the z-score was 0.195 (inactive).

With `CN1C(=O)C2C=CC(C(O)c3ccc(F)cc3)N(Nc3ccccc3)C2C1=O` (configuration not stated), the z-score was -0.293 (inactive).

With `OCC1CC(c2ccccc2)=NO1` (configuration not stated), the z-score was -0.0165 (inactive).

For the compound `COC1OC[C@]2(C)[C@H]3C4=C(CN2C(=O)OC(C)(C)C)[C@H](C)C(CO)C(CO)C4CC[C@@H]13` (some centres not stated), the z-score is 0.326 (inactive).

With `NCCCCCCNC(=O)[C@@H]1C[C@@H]2C(=O)N[C@@H](CCCCN)C(=O)N2[C@@H]1c1cccc(OCCO)c1`, the z-score is -0.537 (inactive).

Regarding `CCOC(=O)C1=C[C@@H](c2ccccc2)N(S(=O)(=O)c2ccc(C)cc2)[C@H]1c1ccccc1Cl`, the z-score is 0.533 (inactive).

As to `CCOc1cc(C(O)C2C=CC3C(=O)N(c4ccccc4)C(=O)C3N2Nc2ccc(C#N)cc2)ccc1O` (configuration not stated), the z-score is -0.485 (inactive).
